Results taken from PubChem BioAssay (Tox21).
Results filed as inconclusive are left out. The source made the active and inactive calls. Calls follow the shape of the dose curve; as a rule, active = well fitted curve in the direction sought with a large enough effect in the repeat runs; inconclusive = weak or mixed curves; inactive = no such curve, though single readings can be large; an effect the other way counts as inactive or inconclusive.

Columns and labels:
[1] = Human pregnane X receptor (PXR) small molecule agonists, qHTS cell viability counter screen (AID 1346977); also: nearly all actives have a fitted effect of over 50% in size; also: potency is read from the fitted curve at half-maximal effect
Procedure, shortened: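 PXR-Luc HepG2 cells in medium with 5% charcoal-stripped FBS were pre-incubated 5hr, then exposed to compounds for 24hr at 37C. Viability was read in the same wells by CellTiter-Fluor fluorescence, reagent added after 23hr with a 1hr incubation.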

[2] = Caspase-3/7 induction in HepG2 cells by small molecules, qHTS assay (AID 1346978); also: nearly all actives have a fitted effect of over 15% in size
Procedure, shortened: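 Wild-type HepG2 cells (2,000/well) were settled 5 h at 37 C, 5% CO2, then exposed to compounds in DMSO for 17 h. Caspase-3/7 activity was read by luminescence 30 min after adding Caspase-Glo 3/7 reagent at room temperature.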

[3] = Caspase-3/7 induction in CHO-K1 cells by small molecules, qHTS assay (AID 1346980); also: nearly all actives have a fitted effect of over 15% in size
Procedure, shortened: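 Wild-type cells were seeded at 1,500 per well and settled 5 hr at 37 C, 5% CO2, then exposed to DMSO-dissolved compounds for 17 hr. Caspase-Glo 3/7 reagent was added, and luminescence was read after 30min at room temperature.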

[4] = Caspase-3/7 induction in HepG2 cells by small molecules, qHTS cell viability counter screen (AID 1346981); also: nearly all actives have a fitted effect of over 30% in size; also: potency is read from the fitted curve at half-maximal effect; as to activity change, negative = cytotoxicity: series mostly up to about 92 µM
Procedure, shortened: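 Steps: seed 2,000 HepG2 cells per well; incubate 5 hr at 37 C; pin-add compounds in DMSO; incubate 16 hr; add CellTiter-Fluor; after 1 hr at 37 C and 5% CO2, read fluorescence.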

[5] = target: Nuclear receptor subfamily 1 group I member 2 (Homo sapiens) (UniProt O75469); experiment: Human pregnane X receptor (PXR) small molecule agonists, qHTS assay (AID 1346982); also: nearly all actives have a fitted effect of over 35% in size; also: potency is read from the fitted curve at half-maximal effect
Chain of Nuclear receptor subfamily 1 group I member 2 (Homo sapiens) (O75469 whole entry, looked up): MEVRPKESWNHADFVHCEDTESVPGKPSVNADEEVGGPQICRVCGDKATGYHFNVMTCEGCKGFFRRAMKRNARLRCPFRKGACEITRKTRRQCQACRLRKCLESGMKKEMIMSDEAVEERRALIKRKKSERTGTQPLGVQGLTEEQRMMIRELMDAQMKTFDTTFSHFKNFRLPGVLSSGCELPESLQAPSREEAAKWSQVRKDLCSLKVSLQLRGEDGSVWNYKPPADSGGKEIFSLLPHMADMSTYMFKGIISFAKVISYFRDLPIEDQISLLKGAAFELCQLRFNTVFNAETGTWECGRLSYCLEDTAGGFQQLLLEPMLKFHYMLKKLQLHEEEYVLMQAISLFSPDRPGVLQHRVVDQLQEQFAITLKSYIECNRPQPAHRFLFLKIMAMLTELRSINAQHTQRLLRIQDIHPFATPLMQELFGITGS
Procedure, shortened: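 Agonist mode qHTS: PXR-Luc HepG2 cells plated 5 hr before DMSO-dissolved compounds were pinned in, cultured 24 hr at 37 C, 5% CO2; ONE-Glo luminescence readout.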

[6] = Caspase-3/7 induction in CHO-K1 cells by small molecules, qHTS cell viability counter screen (AID 1346979); also: nearly all actives have a fitted effect of over 35% in size; also: potency is read from the fitted curve at half-maximal effect
Procedure, shortened: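 Wild-type CHO-K1 cells were seeded at 1,500 per well, rested 5hr at 37 C, then exposed to compounds in DMSO. After 16hr, CellTiter-Fluor reagent was added and fluorescence read 1hr later as the viability measure.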

[7] = target: Cytochrome P450 2D6 (Homo sapiens) (UniProt P10635); experiment: Cytochrome P450 Family 2 Subfamily D Member 6 (CYP2D6) small molecule antagonists: luciferase reporter qHTS assay (AID 1671196); also: nearly all actives have a fitted effect of over 50% in size; also: potency is read from the fitted curve at half-maximal effect; as to activity change, negative = inhibition: series mostly up to about 120 µM
Chain of Cytochrome P450 2D6 (Homo sapiens) (P10635 whole entry, looked up): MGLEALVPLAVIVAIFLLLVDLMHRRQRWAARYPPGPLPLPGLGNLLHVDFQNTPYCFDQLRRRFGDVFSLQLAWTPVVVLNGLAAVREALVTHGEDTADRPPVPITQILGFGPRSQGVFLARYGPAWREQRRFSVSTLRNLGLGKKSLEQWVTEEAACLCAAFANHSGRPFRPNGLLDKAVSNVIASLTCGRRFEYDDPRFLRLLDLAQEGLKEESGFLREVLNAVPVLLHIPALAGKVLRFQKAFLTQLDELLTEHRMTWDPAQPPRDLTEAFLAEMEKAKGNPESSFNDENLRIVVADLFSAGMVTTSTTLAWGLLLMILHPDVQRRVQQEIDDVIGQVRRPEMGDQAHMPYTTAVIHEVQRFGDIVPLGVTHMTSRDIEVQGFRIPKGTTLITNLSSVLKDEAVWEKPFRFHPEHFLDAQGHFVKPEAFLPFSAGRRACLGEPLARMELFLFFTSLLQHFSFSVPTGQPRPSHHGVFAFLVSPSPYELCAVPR
Procedure, shortened: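 P450-Glo format: CYP2D6 converts a proluciferin substrate to luciferin in an NADPH-driven reaction lasting 1 h at room temperature. Light output, proportional to CYP2D6 activity, reflects interference by test chemicals.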

[8] = target: Nuclear receptor subfamily 1 group I member 2 (Rattus norvegicus) (UniProt Q9R1A7); experiment: Rat pregnane X receptor (rPXR) activation by small molecules, qHTS assay (AID 1346983); details: rPXR luciferase reporter cells, One-Glo luminescence, 24 h; max activation: active compounds read high; also: nearly all actives have a fitted effect of over 20% in size
Chain of Nuclear receptor subfamily 1 group I member 2 (Rattus norvegicus) (Q9R1A7 whole entry, looked up): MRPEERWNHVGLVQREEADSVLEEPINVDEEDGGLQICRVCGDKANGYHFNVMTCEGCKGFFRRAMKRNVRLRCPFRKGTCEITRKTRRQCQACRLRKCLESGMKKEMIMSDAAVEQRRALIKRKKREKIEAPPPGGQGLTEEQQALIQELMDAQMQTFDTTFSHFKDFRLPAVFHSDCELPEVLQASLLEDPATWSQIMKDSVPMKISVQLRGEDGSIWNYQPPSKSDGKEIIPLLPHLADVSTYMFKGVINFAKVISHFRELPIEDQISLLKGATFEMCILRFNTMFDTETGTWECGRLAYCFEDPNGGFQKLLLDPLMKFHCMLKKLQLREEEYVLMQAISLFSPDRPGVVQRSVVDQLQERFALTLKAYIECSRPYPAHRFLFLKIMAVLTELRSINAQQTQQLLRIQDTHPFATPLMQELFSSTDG
Procedure, shortened: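 Cell-based rPXR luciferase reporter assay, 2,000 cells per well, rested 5hr at 37 C before compound addition in DMSO, then 24 hr at 37 C. One-Glo reagent was added and luminescence read after 30 min at room temperature.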

[9] = target: Nuclear receptor subfamily 1 group I member 2 (Homo sapiens) (UniProt O75469); experiment: CYP3A4 induction through human pregnane X receptor (PXR) by small molecules, qHTS assay (AID 1346984); also: nearly all actives have a fitted effect of over 40% in size
Procedure, shortened: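 Steps: seed DPX-2 cells, 5 hr at 37C; pin-transfer compounds; 24 hr at 37C; add Luciferin-IPA (3uM final), 3 hr at 37C; add One-Glo, 30 min RT; read luminescence.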

[10] = target: Nuclear receptor subfamily 1 group I member 2 (Homo sapiens) (UniProt O75469); experiment: Human pregnane X receptor (PXR) activation by small molecules, qHTS assay (AID 1346985); also: nearly all actives have a fitted effect of over 40% in size; also: potency is read from the fitted curve at half-maximal effect
Procedure, shortened: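 DPX-2 cells (HepG2 co-transfected with a PXR response element and a CYP3A4-promoter luciferase construct) were seeded at 2,000 per well, rested 5 hr at 37C, then exposed to DMSO-dissolved compounds for 24 hr. Activation was read as luciferase luminescence.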
% is scaled to controls: 0 for no effect and ±100 for the full control effect.

Cn1c(=O)cc(Oc2ccc(F)cc2F)c2cnc(NCC(C)(C)O)nc21
inactive: Potency [1] | Potency [2] | Potency [3] | Potency [4]
active: Potency [5] 43.3 µM

CCCCc1nc2cccnc2n1Cc1ccc(-c2ccccc2-c2nnn[nH]2)cc1
inactive: Potency [1] | Potency [2] | Potency [3] | Potency [7]
active: Potency [6] 48.6 µM | Potency [5] 61.1 µM

CCCCC1=NC2(CCCC2)C(=O)N1Cc1ccc(-c2ccccc2-c2nn[nH]n2)cc1
inactive: Potency [1] | Potency [2] | Potency [3] | Potency [5] | max activation [8] -1.35% | Potency [9] | Potency [10] | Potency [7]
active: Potency [6] 29.8 µM

Cc1cc(C(=O)O)ccc1[N+](=O)[O-]
active: Potency [7] 56.5 µM
inactive: Potency [1] | Potency [2] | Potency [6] | Potency [3] | Potency [5]

CCCNCC(O)COc1ccccc1C(=O)CCc1ccccc1 (stereo not drawn)
active: Potency [1] 29.8 µM
inactive: Potency [2] | Potency [3] | Potency [4]

C/C=C/C(=O)CC
active: Potency [5] 10.5 µM
inactive: activity change, negative = cytotoxicity [1] -29.3% [at 19 µM] | caspase activation [2] 0.108% [at 19 µM] | activity change, negative = cytotoxicity [6] 0.0214% [at 19 µM] | caspase-3/7 activation [3] 1.13% [at 19 µM] | activity change, negative = inhibition [7] 0.0645% [at 23.6 µM]

Cc1ccc(N=Nc2c(O)c(C(=O)O)cc3ccccc23)c(S(=O)(=O)O)c1
active: Potency [1] 23.6 µM | Potency [6] 23.6 µM
inactive: Potency [2] | Potency [3] | Potency [5] | Potency [7]

CC(=O)c1ccc2c(c1)N(CCCN1CCC(CCO)CC1)c1ccccc1S2
inactive: Potency [2] | Potency [3] | max activation [8] -2.34% | Potency [10]
active: Potency [1] 26.6 µM | Potency [6] 29.8 µM

CCCC(=O)Nc1ccc(O)c(C(C)=O)c1
inactive: Potency [1] | Potency [2] | Potency [6] | Potency [3] | Potency [5] | Potency [7]

COCC(C)OC(C)=O (stereo not drawn)
inactive: Potency [1] | Potency [2] | Potency [6] | Potency [3] | Potency [5] | Potency [7]

O=P(O)(OCc1ccccc1)OCc1ccccc1
inactive: Potency [1] | Potency [2] | Potency [6] | Potency [3] | Potency [5] | Potency [7]

Brc1c2ccccc2c(Br)c2ccccc12
inactive: activity change, negative = cytotoxicity [1] 4.3% [at 8.39 µM] | caspase activation [2] 0.0205% [at 8.39 µM] | activity change, negative = cytotoxicity [6] 14.3% [at 8.39 µM] | caspase-3/7 activation [3] -0.773% [at 8.39 µM] | activation [5] 1.22% [at 8.39 µM] | activity change, negative = inhibition [7] 0.168% [at 10.5 µM]

CNC(=O)CN(CCN(CCN(CC(=O)[O-])CC(=O)NC)CC(=O)[O-])CC(=O)[O-].O.[Gd+3]
inactive: Potency [1] | Potency [2] | Potency [6] | Potency [3] | Potency [5] | Potency [7]

CCC(Cl)CCC(Cl)C(Cl)CC(Cl)C(Cl)C(Cl)CCl (stereo not drawn)
inactive: Potency [1] | Potency [2] | Potency [6] | Potency [3] | Potency [5] | Potency [7]

c1ccc(-c2ccccn2)nc1
inactive: Potency [1] | Potency [2] | Potency [6] | Potency [4]
active: Potency [5] 24.3 µM

C=C(C)C(=O)OCC
inactive: Potency [1] | Potency [2] | Potency [6] | Potency [3] | Potency [5] | Potency [7]

NS(=O)(=O)c1ccc(N2CCCCS2(=O)=O)cc1
inactive: Potency [1] | Potency [2] | Potency [6] | Potency [3] | Potency [5] | Potency [7]

CC(C)Nc1ccc(NC(C)C)c2c1C(=O)c1ccccc1C2=O
active: Potency [1] 14.2 µM | Potency [6] 25.3 µM | Potency [5] 1.27 µM
inactive: Potency [2] | Potency [3] | Potency [7]

ClCCOCCOCCCl
inactive: Potency [1] | Potency [2] | Potency [6] | Potency [3] | Potency [5] | Potency [7]

CC(=O)NO
inactive: Potency [1] | Potency [2] | Potency [6] | Potency [3] | Potency [5] | max activation [8] -0.0404% | Potency [9] | Potency [10] | Potency [7]

Nc1ccc([N+](=O)[O-])c(C(F)(F)F)c1
inactive: Potency [1] | Potency [2] | Potency [3] | Potency [5] | Potency [7]
active: Potency [6] 29.8 µM

CCOc1ccc(O)cc1
inactive: Potency [1] | Potency [2] | Potency [6] | Potency [3] | Potency [7]

C=CC(=O)OCCOc1ccccc1
inactive: Potency [1] | Potency [2] | Potency [3] | Potency [4]

OCCN1CCN(CCCN2c3ccccc3C=Cc3ccccc32)CC1
inactive: Potency [2] | Potency [6] | Potency [3] | max activation [8] -15.2%
active: Potency [1] 23.7 µM | Potency [5] 6.68 µM | Potency [10] 10 µM | Potency [7] 13.8 µM

COc1ccc(C(=O)Nc2nc3ccccc3c(NCc3ccccc3)c2C#N)cc1
active: Potency [6] 19.3 µM | Potency [5] 7.7 µM
inactive: Potency [1] | Potency [2] | Potency [3] | Potency [7]

C=CC(=O)OCCOCCOC(=O)C=C
active: Potency [1] 54.7 µM | Potency [6] 15.4 µM | Potency [4] 61.4 µM
inactive: Potency [2] | Potency [5] | Potency [7]

Cc1nn(C)c(Oc2ccccc2)c1/C=N/OCc1ccc(C(=O)OC(C)(C)C)cc1
inactive: Potency [2] | Potency [3] | Potency [7]
active: Potency [1] 0.0863 µM | Potency [6] 0.0154 µM | Potency [5] 38.6 µM
